Data taken from the OligoGym collection.
Further: reference of the scale not given here.

These sequences were tested against HINT3 (assay: pooled miR-30 sensor sort-seq; sequence = guide strand). Settings: shRNA.
With TTTGAAGCAAATTAGGTCCTCA the sensor-assay potency score (higher = more potent) was 0.444. With TTGACTCTATAAACCAACTTGG the sensor-assay potency score (higher = more potent) was -0.569. In the case of TATCATATATATAAAATCCTTA, the sensor-assay potency score (higher = more potent) was -0.582. In the case of TATAACTGACTACTTACTGAGA, the sensor-assay potency score (higher = more potent) was -0.693. TATCTTTGAAGCAAATTAGGTC was tested, and the sensor-assay potency score (higher = more potent) was -0.138. In the case of TCTTAGGAAACAGACATTCAGA, the sensor-assay potency score (higher = more potent) was -1.03. For TTCTACTTGATCTTTCCTTAGA, the sensor-assay potency score (higher = more potent) was -0.545. In the case of TACCACTTCATGCTGAACCAAG, the sensor-assay potency score (higher = more potent) was -0.805. With TTGATTAACAGAATTTGTCTTA the sensor-assay potency score (higher = more potent) was 0.577. TAACTGACTACTTACTGAGAAA was tested, and the sensor-assay potency score (higher = more potent) was -1.61. ATTGACTCTATAAACCAACTTG gave a sensor-assay potency score (higher = more potent) of -0.483. In the case of TTTTCCAACAGTTACCATGTTC, the sensor-assay potency score (higher = more potent) was -0.723.

Each sequence was assayed against HIP1R in the same assay as above. Settings: shRNA.
Work on TACCTCATCTGTCACCTCCAGG yielded a sensor-assay potency score (higher = more potent) of -0.947. Work on TTGGTCAGCAGCAGCTTGGTGT yielded a sensor-assay potency score (higher = more potent) of -0.763. Work on TTGAGCTGTCGGAAAACTGATT yielded a sensor-assay potency score (higher = more potent) of -1.02. Work on TTGAACAGGAGCTTGACCGTGT yielded a sensor-assay potency score (higher = more potent) of 0.954. TTGGTGGTTACACTTCGGGGGG showed a sensor-assay potency score (higher = more potent) of -1.01. Work on TTGAGGTGGAAGGAGATCTTGG yielded a sensor-assay potency score (higher = more potent) of -0.812. Sequence TTGATGGCTTTGCTGATGCTGA has a sensor-assay potency score (higher = more potent) of -1.07.
